According to PubChem BioAssay (NCI):
This is part of a sample that, as a whole, favours compounds with a hit. Of some 79,000 tested, about 15% had one in any assay. The source made the active and inactive calls. No stated cut-off is given here; in the data, active means growth inhibition above about 70%; inactive means the rest.

Assay: NCI Yeast Anticancer Drug Screen. Data for the mec2-1 strain (AID 157)
Conditions: S. cerevisiae mec2-1 strain, at 100.0 µM, hits give high values
How it was run: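 Cells of the genetically defined mec2-1 yeast strain are incubated with test compound. Inhibition of growth is calculated against vehicle-treated controls.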
With `CC(CN(C)C)C(=O)/C=C/c1ccc(Cl)c(Cl)c1` (configuration not stated) the growth inhibition was 97% (active). For `CCCCCCNCCCNc1c2cc(OC)ccc2nc2cccc([N+](=O)[O-])c12`, the growth inhibition was 99% (active). With `NC(=S)N1N=C2c3ccccc3CC[C@H]2[C@@H]1c1ccc(Cl)cc1` the growth inhibition was 88% (active). In the case of `C/C(=N/NC(=S)Nc1ccccc1C)c1ccccn1`, the growth inhibition is reported as -6% (inactive). In the case of `O=C1/C(=C/c2ccc(Cl)c(Cl)c2)CNC/C1=C\c1ccc(Cl)c(Cl)c1`, the growth inhibition is reported as 93% (active). In the case of `CC(C)OP(=O)(OC(C)C)C(=NCCO)NNc1ccc([N+](=O)[O-])cc1`, the growth inhibition is reported as 40% (inactive). With `N#CCC(=O)N/N=C(\c1ccccc1)C(c1ccccc1)C1(O)C(=O)Nc2c(Cl)ccc(Cl)c21` (configuration not stated) the growth inhibition was 11% (inactive). For `CC(C)(CN1CCCCC1)C(=O)CC(SCCS(=O)(=O)O)c1ccccc1` (configuration not stated), the growth inhibition was 8% (inactive). With `COC1=CCC23C(=O)C=CC(=O)C2(C1)C(=O)c1ccccc1C3=O` (configuration not stated) the growth inhibition was 91% (active). In the case of `CCCCN(CCCC)c1ccc(N=Nc2ccc(S(=O)(=O)O)cc2)cc1`, the growth inhibition is reported as 97% (active). With `c1ccc2nc3c(nc2c1)sc1ccccc13` the growth inhibition was 36% (inactive). In the case of `O=C1c2ccccc2-c2ccc(N=Cc3ccccc3)cc21`, the growth inhibition is reported as 24% (inactive). In the case of `CNC(=S)N/N=C(/C)CCC/C(C)=N/NC(=S)NC`, the growth inhibition is reported as 35% (inactive). With `Nc1ccc(/C=C/c2ccc3cccnc3c2)cc1` the growth inhibition was 6% (inactive). For `COc1ccc2c3c1OC(C)C31CC(=O)CCC1CC2` (configuration not stated), the growth inhibition was -2% (inactive). With `CCOC(=O)Nc1ccc(C)c(NC(=O)OCC)c1` the growth inhibition was 20% (inactive). With `CCN(CC)CCNc1ccc2nc(C)n3c4ccc(OC)cc4c(=O)c1c23` the growth inhibition was 32% (inactive). In the case of `C[N+](C)([O-])CCCNc1c2ccccc2nc2cccc([N+](=O)[O-])c12`, the growth inhibition is reported as 96% (active). For `O=C(c1cc(=O)c2ccc(O)cc2o1)c1ccc(Cl)cc1Cl`, the growth inhibition was 93% (active). In the case of `CCCNC(=O)OCc1c(COC(=O)NCCC)c(-c2ccc(Cl)c(Cl)c2)n2c1CCC2`, the growth inhibition is reported as 28% (inactive). For `O=C(Cc1ccccc1)NN1C(=O)C(Cl)C1c1cc(Br)cc(Br)c1O` (configuration not stated), the growth inhibition was 92% (active). With `CCOC(=O)C(Cc1c2ccccc2cc2ccccc12)(NC(C)=O)C(=O)OCC` the growth inhibition was -1% (inactive). For `O=[N+]([O-])/C=C/c1cc2ccc3ccccc3c2[nH]1`, the growth inhibition was 93% (active). With `Fc1ccc(Nc2ccc3ccccc3c2)cc1` the growth inhibition was 93% (active). In the case of `O=S1(=O)CCC2=CC(C(F)(F)F)=CC(C(F)(F)F)=CN21`, the growth inhibition is reported as 99% (active). In the case of `O=C(Cc1ccccc1)NNc1nc(NNC(=O)c2ccncc2)nc(Nc2ccc([N+](=O)[O-])cc2)n1`, the growth inhibition is reported as 23% (inactive). With `CCCCS/C(=C(/C#N)C(N)=O)c1cc2c([nH]1)CCCC2` the growth inhibition was 52% (inactive). For `O=C(O)c1ccccc1C(=O)OC1CCc2ccccc2C1` (configuration not stated), the growth inhibition was 36% (inactive). With `CCOC(=O)/C(=C\c1cccc(C)c1)C(C)=O` the growth inhibition was 100% (active). In the case of `NC(=S)N/N=C1\c2ccccc2CCC1CCC1(O)CCc2ccccc2C1=O` (configuration not stated), the growth inhibition is reported as 81% (active). With `Cc1cccc2c(Cl)c3cccc(C)c3nc12` the growth inhibition was 6% (inactive). In the case of `CC(C)OC(=O)NNc1c(Cl)cc(Cl)cc1Cl`, the growth inhibition is reported as 0% (inactive). In the case of `Nc1ccc2c(c1)C(=O)c1c(F)cccc1-2`, the growth inhibition is reported as 67% (inactive). With `N#CSCC1COc2ccccc2O1` (configuration not stated) the growth inhibition was 97% (active). For `Cc1ccc(S(=O)(=O)NC(=O)C2C(=O)CC3(CCCCC3)CC2=O)cc1`, the growth inhibition was 83% (active). For `CC1=NN(C(=O)c2ccccc2O)C(=O)/C1=C/c1ccco1`, the growth inhibition was 96% (active).

Assay: NCI Yeast Anticancer Drug Screen. Data for the rad14 strain (AID 159);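 further: 0% = growth of vehicle-treated control cultures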
Conditions: S. cerevisiae rad14 strain growth inhibition; at 1.2 µM; hits give high values
How it was run: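 A mutant yeast strain defective in DNA damage repair is treated with compound; inhibition of its growth is scored against untreated, vehicle-exposed cultures.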
For `CC(CN(C)C)C(=O)/C=C/c1ccc(Cl)c(Cl)c1` (configuration not stated), the growth inhibition was 6% (inactive). With `CCCCCCNCCCNc1c2cc(OC)ccc2nc2cccc([N+](=O)[O-])c12` the growth inhibition was 7% (inactive). With `NC(=S)N1N=C2c3ccccc3CC[C@H]2[C@@H]1c1ccc(Cl)cc1` the growth inhibition was -28% (inactive). With `C/C(=N/NC(=S)Nc1ccccc1C)c1ccccn1` the growth inhibition was -11% (inactive). For `O=C1/C(=C/c2ccc(Cl)c(Cl)c2)CNC/C1=C\c1ccc(Cl)c(Cl)c1`, the growth inhibition was 7% (inactive). For `CC(C)OP(=O)(OC(C)C)C(=NCCO)NNc1ccc([N+](=O)[O-])cc1`, the growth inhibition was -10% (inactive). In the case of `N#CCC(=O)N/N=C(\c1ccccc1)C(c1ccccc1)C1(O)C(=O)Nc2c(Cl)ccc(Cl)c21` (configuration not stated), the growth inhibition is reported as 3% (inactive). For `CC(C)(CN1CCCCC1)C(=O)CC(SCCS(=O)(=O)O)c1ccccc1` (configuration not stated), the growth inhibition was 3% (inactive). For `COC1=CCC23C(=O)C=CC(=O)C2(C1)C(=O)c1ccccc1C3=O` (configuration not stated), the growth inhibition was -24% (inactive). With `CCCCN(CCCC)c1ccc(N=Nc2ccc(S(=O)(=O)O)cc2)cc1` the growth inhibition was -5% (inactive). With `c1ccc2nc3c(nc2c1)sc1ccccc13` the growth inhibition was 4% (inactive). With `O=C1c2ccccc2-c2ccc(N=Cc3ccccc3)cc21` the growth inhibition was 3% (inactive). In the case of `CNC(=S)N/N=C(/C)CCC/C(C)=N/NC(=S)NC`, the growth inhibition is reported as 30% (inactive). For `Nc1ccc(/C=C/c2ccc3cccnc3c2)cc1`, the growth inhibition was 1% (inactive). For `COc1ccc2c3c1OC(C)C31CC(=O)CCC1CC2` (configuration not stated), the growth inhibition was -2% (inactive). With `CCOC(=O)Nc1ccc(C)c(NC(=O)OCC)c1` the growth inhibition was 3% (inactive). With `CCN(CC)CCNc1ccc2nc(C)n3c4ccc(OC)cc4c(=O)c1c23` the growth inhibition was 33% (inactive). In the case of `C[N+](C)([O-])CCCNc1c2ccccc2nc2cccc([N+](=O)[O-])c12`, the growth inhibition is reported as 41% (inactive). In the case of `O=C(c1cc(=O)c2ccc(O)cc2o1)c1ccc(Cl)cc1Cl`, the growth inhibition is reported as 2% (inactive). In the case of `CCCNC(=O)OCc1c(COC(=O)NCCC)c(-c2ccc(Cl)c(Cl)c2)n2c1CCC2`, the growth inhibition is reported as -28% (inactive). With `O=C(Cc1ccccc1)NN1C(=O)C(Cl)C1c1cc(Br)cc(Br)c1O` (configuration not stated) the growth inhibition was -3% (inactive). With `CCOC(=O)C(Cc1c2ccccc2cc2ccccc12)(NC(C)=O)C(=O)OCC` the growth inhibition was -3% (inactive). In the case of `O=[N+]([O-])/C=C/c1cc2ccc3ccccc3c2[nH]1`, the growth inhibition is reported as 11% (inactive). With `Fc1ccc(Nc2ccc3ccccc3c2)cc1` the growth inhibition was -1% (inactive). In the case of `O=S1(=O)CCC2=CC(C(F)(F)F)=CC(C(F)(F)F)=CN21`, the growth inhibition is reported as 25% (inactive). With `O=C(Cc1ccccc1)NNc1nc(NNC(=O)c2ccncc2)nc(Nc2ccc([N+](=O)[O-])cc2)n1` the growth inhibition was -3% (inactive). In the case of `CCCCS/C(=C(/C#N)C(N)=O)c1cc2c([nH]1)CCCC2`, the growth inhibition is reported as -11% (inactive). In the case of `O=C(O)c1ccccc1C(=O)OC1CCc2ccccc2C1` (configuration not stated), the growth inhibition is reported as -5% (inactive). With `CCOC(=O)/C(=C\c1cccc(C)c1)C(C)=O` the growth inhibition was -6% (inactive). For `NC(=S)N/N=C1\c2ccccc2CCC1CCC1(O)CCc2ccccc2C1=O` (configuration not stated), the growth inhibition was 2% (inactive). For `Cc1cccc2c(Cl)c3cccc(C)c3nc12`, the growth inhibition was -2% (inactive). With `CC(C)OC(=O)NNc1c(Cl)cc(Cl)cc1Cl` the growth inhibition was -4% (inactive). For `Nc1ccc2c(c1)C(=O)c1c(F)cccc1-2`, the growth inhibition was 2% (inactive). With `N#CSCC1COc2ccccc2O1` (configuration not stated) the growth inhibition was -20% (inactive). With `Cc1ccc(S(=O)(=O)NC(=O)C2C(=O)CC3(CCCCC3)CC2=O)cc1` the growth inhibition was -29% (inactive). With `CC1=NN(C(=O)c2ccccc2O)C(=O)/C1=C/c1ccco1` the growth inhibition was -1% (inactive).
